Screening data from PubChem.
Most compounds without a hit are left out; they make up all but 0.95% or so of the library.
Texas Red fluor: compound fluoresces in the Texas Red spectral region; hit rate 0.06% among 59,000; max dye-equivalent concentration, M; Compound fluorescence, Texas Red channel, 547/618 nm; stronger effect = higher value; in the data active means max dye-equivalent concentration above about 10 nM; inconclusive means between about 1.1 nM and that limit
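Texas Red-region profiling: compounds in 100 mM Tris pH 8.0 were read at 547/618 nm after 15 min at room temperature. Intensities were normalized against a six-point Texas Red standard series to give dye-equivalent concentration.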
A488 fluor: compound autofluorescence in A488 spectral region | compound autofluorescence, A488 spectral region, dye equivalency; Compound Type: qHTS ECL - MLSMR | max dye equivalency, M | hit rate 0.1% among 59,000
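Read-out: relative fluorescence at 480/540 nm, expressed as Alexa 488 dye-equivalent concentration from a six-point A488 standard included per plate. Conditions: 100 mM Tris, pH 8.0; 15 min incubation, room temperature.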
A647 autofl: compound fluoresces in the A647 spectral region | Compound fluorescence, A647 channel (570/671 nm), Tris buffer | 59,000 tested, under 10 active | max dye-equivalent concentration, M;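 further: values scaled relative to a standard on each plate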
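Compounds pinned into 100 mM Tris pH 8.0, 15 min at room temperature, then read with 570 nm excitation/671 nm emission filters. Fluorescence normalized to an on-plate six-point Alexa 647 standard curve, giving dye-equivalent concentration per compound concentration.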
Fluorescein fluor: compound fluoresces in the fluorescein spectral region; Compound autofluorescence, 480/540 nm, fluorescein-equivalent; stronger effect = higher value; max fluorescein-equivalent concentration, M; hit rate 0.91% among 59,000; AID 593; in the data active means max fluorescein-equivalent concentration above about 10 nM; inconclusive means between about 1.1 nM and that limit
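Compounds were pin-transferred into 100 mM Tris buffer, pH 8.0, and incubated 15 min at room temperature. Fluorescence was read at 480 nm excitation/540 nm emission. Signals were normalized to an on-plate six-point fluorescein standard curve as dye-equivalent concentration.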
Resorufin autofl: compound fluoresces in the resorufin spectral region; hit rate 0.04% among 59,000; Compound fluorescence, resorufin region 547/598 nm, buffer; stronger effect = higher value; AID 588; max dye-equivalent concentration, M
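Tris 100 mM pH 8.0; compound added, 15 min RT; CCD imager read, ex 547 nm/em 598 nm; signal normalized to resorufin standard curve (six concentrations per plate) as dye-equivalent concentration.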
Rhodamine autofl: compound fluoresces in the rhodamine spectral region; Rhodamine-region fluorescence, 547/598 nm, Tris buffer; stronger effect = higher value; max dye-equivalent concentration, M; hit rate 0.05% among 59,000; AID 594; in the data active means max dye-equivalent concentration above about 11 nM; inconclusive means between about 1.1 nM and that limit
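Intensities are converted to rhodamine-equivalent concentration using a six-point rhodamine standard on each plate. Compounds sit 15 min at room temperature in 100 mM Tris buffer, pH 8.0; read uses the 547/598 nm excitation/emission pair.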
The depositor's hits bear a star; i = inactive; u = inconclusive; ! = repeats disagree. Unless noted, how the calls were made is not given here.

SMILES	Texas Red fluor	A488 fluor	A647 autofl	Fluorescein fluor	Resorufin autofl	Rhodamine autofl
O=C1c2ccccc2-c2onc3ccc(NCc4ccco4)c1c23	1.78e-08M*	5.37e-08M*	1.08e-08	1.21e-06M*	1.71e-08M*	1.99e-08M*
CCCCn1c2nc3ccccc3nc2c2c(=O)n(CCC)cnc21	u	i	6.5e-09	i	i	i
COc1cc(OC)c(/C=C2/C(=O)Nc3ccccc32)c(OC)c1	i	i	2.38e-08	u	i	i
Cc1cccc(-c2c3c(=O)n(C)c(=O)n(C)c3c3c(C)cc(C)nn23)c1	i	i	3.24e-08	u	i	i
C[C@H]1[C@H](C)CC[C@@]2(C(=O)O)CC[C@]3(C)C(=CC[C@@H]4[C@@]5(C)CC[C@H](O)C(C)(C)[C@@H]5CC[C@@]43C)[C@@H]12	i	i	2.5e-09	i	i	i
COc1ccccc1CN1CCC2(CC1)CCN(C(=O)c1ccncc1)CC2	i	i	2.3e-09	1.06e-08M*	i	i
O=C1c2cccc3c(N4CCCCC4)ccc(c23)C(=O)N1c1ccccn1	i	1.34e-08M*	2.3e-09	2.66e-07M*	i	i
COc1ccc(CNC(=O)c2cc3c(=O)n4ccccc4nc3n(Cc3ccco3)c2=N)cc1	i	i	3.68e-08	1.95e-08M*	i	i
Cc1nc(NCCCn2ccnc2)c2ccccc2n1	i	i	8.4e-09	u	i	i
O=S(=O)(Nc1nc2ccccc2nc1N1CCN(c2ccccn2)CC1)c1ccc(Cl)cc1	i	i	1e-09	1.7e-08M*	i	i
Cc1ccc(C2NC(=O)c3c(sc4c3CCN(C)C4)N2)o1 (stereo not given)	i	i	4.05e-08	1.21e-08M*	i	i
CC(=O)NCCN=C(C)c1sc2ccccc2c1O	u	i	3.65e-08	u	i	i
Cc1ccc(N2C(=O)C3C(C2=O)C(C(=O)c2ccc(Cl)cc2)N2CCCC32)cc1 (stereo not given)	i	u	3.5e-08	3.12e-08M*	i	i
Cc1cccc(-c2c3c(=O)n(C)c(=O)n(C)c3c3cccnn23)c1	i	i	1e-09	1.06e-08M*	i	i
COC(=O)N1CCC2(CCN(C(=O)Nc3cccc(F)c3)CC2)CC1	i	i	2.77e-08	i	i	i
COc1ccc(N=c2oc3cc(O)ccc3cc2C(=O)NCC2CCCO2)cc1 (stereo not given)	i	i	1.4e-09	i	i	i
O=[n+]1c2c(n([O-])c3cc(F)c(N4CCCC4)cc31)CCC2	u	u	1.18e-08	1.71e-07M*	u	u
Cc1cc(OCC(=O)NCCN2CCOCC2)ccc1Br	i	i	2.57e-08	2.29e-08M*	i	i
CC[C@@H]1[C@H]2CCCCN3[C@@H]2[C@@H](C[C@H]3[C@@H]2C[C@H](C)C(=O)O2)[C@@H]2[C@H]1OC(=O)[C@H]2C	i	i	3.1e-09	i	i	i
CC1CCN(CC[C@@H]2CCCN2S(=O)(=O)c2cccc(O)c2)CC1	i	i	3.16e-08	u	i	i
CCOC(=O)CSC1=NC(=O)CS1	i	i	1e-09	2e-08M*	i	i
Cc1cc2c(cc1C)NC(c1c(C)n(C)n(-c3ccccc3)c1=O)C1=C(CC(C)(C)CC1=O)N2 (stereo not given)	u	u	6e-09	4.33e-08M*	i	i
O=[n+]1c2c(n([O-])c3cc(F)ccc31)CCCC2	i	i	1.04e-08	i	i	i
CCCn1nc(-c2ccccc2)c2nc3ccccc3nc21	i	1.12e-08M*	3.55e-08	2.01e-07M*	i	i
CC(C)(C)[C@@]1(O)CCN2C[C@@H]3c4ccccc4CCc4cccc(c43)[C@@H]2C1	i	i	6.4e-09	u	i	i
CN(C)c1ccc(-c2nnc(-c3ccc(S(=O)(=O)C(F)F)cc3)o2)cc1	i	i	2.48e-08	2e-08M*	i	i
Cc1cc(C)c(/C=C2/C(=O)Nc3ccccc32)[nH]1	i	i	6.61e-08	2.31e-08M*	i	u
CCOC(=O)c1sc(SCC(=O)Nc2ccc(N(C)C)cc2)nc1N	i	i	1.55e-08	i	i	i
CC(=O)N1CC=C2C(C#N)=C(N)C(C#N)(C#N)C(C)C2C1 (stereo not given)	i	i	1e-09	u	i	i
COc1cc(C2C3=C(CC(C)(C)CC3=O)Nc3c2c(=O)[nH]c(=O)n3Cc2ccccc2)ccc1O (stereo not given)	i	i	1e-09	u	i	i
